Measurements published in PubChem BioAssay (NCI).
This is part of a sample that, as a whole, favours compounds with a hit. Of some 83,000 tested, about 20% had one in any assay.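 In brief: 96-well plates, 48 h treatment, single concentration, percent growth endpoint.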 Unmarked numbers belong to inactive results. Activity calls are given as the source filed them. Rule for the calls: active = growth percent below 10; inactive = the rest.

Columns and labels:
Experiment in all cases: NCI-60 one-dose screen, 48 h (100 = growth as untreated, 0 = no growth, -100 = all killed)
Conditions in all cases: 10 µM
RPMI-8226 leukemia = test system: RPMI-8226 leukemia
OVCAR-8 ovarian = test system: OVCAR-8 ovarian
OVCAR-5 ovarian = test system: OVCAR-5 ovarian
OVCAR-4 ovarian = test system: OVCAR-4 ovarian
SK-OV-3 ovarian = test system: SK-OV-3 ovarian
IGROV1 ovarian = test system: IGROV1 ovarian
OVCAR-3 ovarian = test system: OVCAR-3 ovarian
HS 578T breast = test system: HS 578T breast
NCI/ADR-RES ovarian = test system: NCI/ADR-RES ovarian
T-47D breast = test system: T-47D breast
BT-549 breast = test system: BT-549 breast
MDA-MB-435 melanoma = test system: MDA-MB-435 melanoma
SW-620 colon = test system: SW-620 colon
MCF7 breast = test system: MCF7 breast
HCT-116 colon = test system: HCT-116 colon
HCC-2998 colon = test system: HCC-2998 colon
KM12 colon = test system: KM12 colon
MDA-MB-468 breast = test system: MDA-MB-468 breast

| SMILES | growth (RPMI-8226 leukemia) | growth (OVCAR-8 ovarian) | growth (OVCAR-5 ovarian) | growth (OVCAR-4 ovarian) | growth (SK-OV-3 ovarian) | growth (IGROV1 ovarian) | growth (OVCAR-3 ovarian) | growth (HS 578T breast) | growth (NCI/ADR-RES ovarian) | growth (T-47D breast) | growth (BT-549 breast) | growth (MDA-MB-435 melanoma) | growth (SW-620 colon) | growth (MCF7 breast) | growth (HCT-116 colon) | growth (HCC-2998 colon) | growth (KM12 colon) | growth (MDA-MB-468 breast) |
| --- | --- | --- | --- | --- | --- | --- | --- | --- | --- | --- | --- | --- | --- | --- | --- | --- | --- | --- |
| N#Cc1c(Cl)nc(SCc2ccc(F)cc2)nc1-c1ccc(F)cc1 | 91.4% | 89.2% | 95.6% | 95% | 103% | 109% | 111% | 95.2% | 86.6% | 66.8% | 95.4% | 99.1% | 98.6% | 82.6% | 81.5% | 111% | 91.6% | 112% |
| CN1CCN(c2ccc(Nc3nc(N4CCN(S(=O)(=O)c5ccc(Cl)cc5)CC4)c4sccc4n3)cc2)CC1 | -23.6% (active) | -82.9% (active) | -80.9% (active) | -82.6% (active) | 116% | 84.3% | -34.9% (active) | 83.9% | 16.1% | -34.4% (active) | 64.6% | -100% (active) | -52.2% (active) | -83.5% (active) | -49.9% (active) | -8.56% (active) | -15.3% (active) | -96.7% (active) |
| O=C(c1ccc(Cl)cc1)C1[C@H](c2ccccc2Br)[C@@H](c2ccccc2)NC12C(=O)Nc1ccccc12 (stereo partly specified) | 12.3% | 27.4% | 4.22% (active) | 25.9% | 35.9% | 31.3% | 10.5% | 18% | -70% (active) | 48.6% | 48% | -47.3% (active) | 5.99% (active) | -4.27% (active) | 16.3% | 7.29% (active) | 15.2% | -45.9% (active) |
| COc1ccc(C(=O)/C=C/c2ccc(Cl)c(C(F)(F)F)c2)cc1S(N)(=O)=O | 2.54% (active) | -73.4% (active) | -100% (active) | -99.7% (active) | 9.96% (active) | -91.5% (active) | -66.5% (active) | -41.3% (active) | -44% (active) | -82.6% (active) | -82.3% (active) | -96.4% (active) | -94.7% (active) | -93.6% (active) | -71.6% (active) | -88.3% (active) | -43.7% (active) | -93.4% (active) |
| COc1ccc(C(=O)Nc2ccc(-c3ccc4c(c3)NC(=O)/C4=C\c3ccc[nH]3)cc2)cc1 | 65.5% | -22.3% (active) | 51.8% | -36.8% (active) | 79.2% | 65.9% | 9.86% (active) | -0.0796% (active) | -42.8% (active) | 14.5% | 88.5% | 30.4% | -14.7% (active) | -31.9% (active) | 36.4% | 31.3% | 1.95% (active) | -70% (active) |
| CC1(C)CC[C@]2(C(=O)N3CCOCC3)CC[C@]3(C)C(=CC[C@@H]4[C@@]5(C)CC[C@H](NCO)C(C)(C)[C@@H]5CC[C@]43C)[C@H]2C1 | -38.5% (active) | -73.5% (active) | -99.9% (active) | -89.5% (active) | -86.4% (active) | -85.6% (active) | -82.7% (active) | -68.2% (active) | -73.1% (active) | -72.4% (active) | -92.2% (active) | -96.4% (active) | -88.8% (active) | -80.3% (active) | -88.9% (active) | -78.1% (active) | -90.5% (active) | -97% (active) |
| CN1CCO/C1=C(/NC(=O)c1ccc(Cl)cc1)[P+](c1ccccc1)(c1ccccc1)c1ccccc1 | 24.8% | 89% | 92.1% | 83.3% | 106% | 59.4% | 64.1% | 93.7% | 103% | 66% | 90.1% | 66.7% | 97.1% | 62.9% | 45.9% | 89.1% | 64.5% | -19.6% (active) |
| Cc1ccc(C(C)C)cc1NC(=O)c1ccccc1O | 3.01% (active) | 59.1% | 96.2% | 24.6% | 44.5% | 54.3% | 29.9% | 43% | 29.1% | 22% | -2.14% (active) | 44.7% | 62.8% | 40.2% | 34.6% | 47.5% | 48.5% | 40% |
| COc1ccc(-c2nc(S(=O)(=O)c3ccc(C)cc3)c(S(=O)(=O)CC(=O)N(C)Cc3ccccc3)o2)cc1 | -35.3% (active) | 29.2% | 63.1% | 68.5% | 98.4% | 66.3% | 1.33% (active) | 67.2% | 28.8% | -57.8% (active) | 72.6% | 32% | 9.27% (active) | 7.73% (active) | 6.34% (active) | 46.6% | 57.5% | -38.8% (active) |
| COc1ccc(-c2nc(S(=O)(=O)c3ccccc3)c(S(C)(=O)=O)o2)cc1 | -39.9% (active) | -28.3% (active) | -77.2% (active) | -87% (active) | 97.9% | 77.2% | -81.8% (active) | 75.2% | 0.892% (active) | -64.5% (active) | 3.82% (active) | -60.2% (active) | -25.3% (active) | -57.5% (active) | 0.823% (active) | -26.8% (active) | 66% | -88.1% (active) |
| COc1ccc(C=CC(=O)c2ccc(-n3c(C)nc4c(cnn4-c4ccccc4)c3=O)cc2)cc1 | -18.8% (active) | 83.4% | 111% | 65.7% | 123% | 92.7% | 61% | 85.5% | 62.3% | 34.7% | 45% | 11.2% | 75.1% | 8.3% (active) | 9.71% (active) | 86.8% | 31.6% | 11.3% |
| COc1ccc(C2NC(=S)NC(C)=C2C(=O)OC(C)C)cc1OC (stereo unspecified) | 104% | 106% | 105% | 99.3% | 135% | 109% | 113% | 89.8% | 102% | 91.1% | 103% | 104% | 103% | 108% | 99.3% | 114% | 103% | 98.9% |
| S=c1nc(-c2ccccc2)cc(-c2cc3ccccc3nc2Cl)[nH]1 | 76.3% | 76.1% | 110% | 91.7% | 75% | 82.8% | 76.7% | 57.6% | 49.1% | 78.1% | 51.9% | -10.8% (active) | 48.3% | 45.1% | 31.5% | 104% | 64.2% | 66.8% |
| Cc1ccc(CSc2nc(Cl)c(C#N)c(-c3ccc(F)cc3)n2)cc1 | 58.5% | 83.8% | 94.1% | 81.6% | 88.3% | 95.8% | 86.3% | 86.7% | 72.4% | 31.3% | 56.4% | 99.7% | 62.8% | 72.9% | 59.3% | 87.8% | 72.2% | 80.3% |
| C=CC(=O)Nc1nc(-c2cccc(NS(=O)(=O)c3cccc4c(N(C)C)cccc34)c2)cs1 | -36.2% (active) | -38.9% (active) | -61.6% (active) | 7.55% (active) | 47.4% | -74.1% (active) | -69.4% (active) | -0.555% (active) | -56.7% (active) | 0.269% (active) | -75.6% (active) | -92.4% (active) | -80.6% (active) | -82.1% (active) | -90.3% (active) | -88.1% (active) | -44% (active) | -87.8% (active) |
| Cc1ccc(CSc2nc(-c3ccc(F)cc3)c(C#N)c(=O)[nH]2)cc1 | 91.5% | 97.8% | 99% | 96.5% | 105% | 113% | 102% | 105% | 95.9% | 86.5% | 84.2% | 106% | 102% | 89.2% | 98.5% | 115% | 97% | 126% |
| CC(C)NC(=O)c1cc(-c2ccc(NC(=O)Nc3ccc(N4CCN(C)CC4)c(C(F)(F)F)c3)cc2)nc2cccnc12 | -37.5% (active) | -81.4% (active) | -99.5% (active) | -87.8% (active) | -93.1% (active) | -86.9% (active) | -84.9% (active) | -42.1% (active) | -61.7% (active) | -16.6% (active) | -95.5% (active) | -96.5% (active) | -64.6% (active) | -75.6% (active) | -90.6% (active) | -97.9% (active) | -83.6% (active) | -90.9% (active) |
